Results filed as inconclusive are left out. The source made the active and inactive calls. Calls come from the whole dose curve; as a rule, active = well fitted curve in the direction sought with a large enough effect; inconclusive = small, poorly fitted or top-dose-only effect, or another doubt; inactive = no such curve, though single readings can be large; an effect the other way counts as inactive or inconclusive.
Assays:
[1] = qHTS to identify inhibitors of the type 1 interferon - major histocompatibility complex class I in skeletal muscle: primary screen against the NCATS Pharmaceutical Collection (AID 1347407);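 note: luminescence of HiBiT knocked into endogenous HLA-B as interferon-induced MHC class I level; % is set by controls: 0 for no effect and ±100 for the full control effect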
How it was run: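 HLA-B HiBiT myoblasts, dexamethasone-free growth medium + 4 ng/ml IFN-b; compounds pinned 1 h after seeding, […] from 46 uM; 24 h, 37 C, 5% CO2; lytic HiBiT detection, 10 min RT, luminescence.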

[2] = target: Protein phosphatase 1D (Homo sapiens) (UniProt O15297); test: RapidFire Mass Spectrometry qHTS Assay for Modulators of WT P53-Induced Phosphatase 1 (WIP1) (AID 1347424);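 note: amount of dephosphorylated VEPPL-S-QETFS peptide product formed by WIP1; series mostly up to about 63 µM; plate controls were DMSO wells for no effect and GSK830371 inhibitor control at 10 µM for full effect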
Chain of Protein phosphatase 1D (Homo sapiens) (O15297 whole entry, looked up): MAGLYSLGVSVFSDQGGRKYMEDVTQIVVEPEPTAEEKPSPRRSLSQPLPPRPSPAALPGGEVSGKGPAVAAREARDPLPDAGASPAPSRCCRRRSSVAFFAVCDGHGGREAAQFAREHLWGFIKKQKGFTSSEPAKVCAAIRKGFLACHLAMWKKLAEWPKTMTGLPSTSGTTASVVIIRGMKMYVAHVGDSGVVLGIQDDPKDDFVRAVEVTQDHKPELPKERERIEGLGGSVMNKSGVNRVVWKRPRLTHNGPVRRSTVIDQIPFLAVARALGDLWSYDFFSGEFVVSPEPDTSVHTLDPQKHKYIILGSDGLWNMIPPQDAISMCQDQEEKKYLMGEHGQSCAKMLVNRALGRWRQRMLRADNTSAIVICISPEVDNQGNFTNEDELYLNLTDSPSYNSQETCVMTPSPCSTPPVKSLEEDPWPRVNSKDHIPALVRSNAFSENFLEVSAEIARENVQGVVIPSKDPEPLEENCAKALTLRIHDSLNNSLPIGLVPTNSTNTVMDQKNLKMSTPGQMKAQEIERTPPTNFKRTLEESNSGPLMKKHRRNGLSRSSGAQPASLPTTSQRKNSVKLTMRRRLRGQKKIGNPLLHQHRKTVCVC
How it was run: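 WIP1 (10 nM final) was preincubated 1 h at room temperature with compounds in Tris-HCl pH 7.5, 30 mM MgCl2, TCEP, EGTA, BSA; 2 uM VEPPL-pS-QETFS phosphopeptide was added for 5 min, quenched with formic acid, and dephosphorylated product quantified by RapidFire MS.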

[3] = target: Protein phosphatase 1D (Homo sapiens) (UniProt O15297); test: Rhodamine-PBP qHTS Assay for Modulators of WT P53-Induced Phosphatase 1 (WIP1) (AID 1347425); note: % of control where 0% means no effect
How it was run: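 WIP1 (5 nM final) was preincubated with compound for 1 hour at room temperature. It then dephosphorylated 10 uM VEPPL-pS-QETFS peptide in Tris-HCl pH 7.5 with 30 mM MgCl2. Released Pi was detected by 10 uM Rh-PBP fluorescence (ex 525/em 598 nm) read at 1-min intervals for 11 min, as delta f1 - f0.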

[4] = Primary qHTS for inhibitors of La Crosse Virus (LACV) - induced cell death in SH-SY5Y cells (AID 1508616);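 note: top concentration of the series differs between compounds; 0% = infected DMSO wells and 100% = uninfected DMSO wells; higher means more rescue of cells from virus-induced death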
How it was run: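 Luminescent ATP readout (ATPLite 1step, 5 min room temperature) measured rescue from LACV-induced death after 6 days of infection at 0.01 MOI; normalized to infected DMSO wells and uninfected DMSO wells.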

[5] = target: Calcium and integrin-binding protein 1 (Homo sapiens) (UniProt Q99828); test: Primary qHTS for Identification of Calcium Integrin Binding Protein 1 (CIB1) Competitor (AID 1508620);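 note: GST tagged CIB1 binding a fluorescein labelled alphaIIb integrin peptide tracer; top concentration of the series differs between compounds; % is set by controls: 0 for no effect and ±100 for the full control effect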
Chain of Calcium and integrin-binding protein 1 (Homo sapiens) (Q99828 whole entry, looked up): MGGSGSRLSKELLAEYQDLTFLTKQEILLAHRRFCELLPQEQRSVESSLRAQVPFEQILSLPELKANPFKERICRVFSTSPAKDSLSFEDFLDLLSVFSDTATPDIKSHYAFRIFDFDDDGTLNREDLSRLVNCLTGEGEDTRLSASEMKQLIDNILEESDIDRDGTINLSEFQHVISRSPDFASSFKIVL
How it was run: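 Fluorescence polarization competition: CIB1-GST (1 uM final) preincubated with compound 15 min at room temperature, then FITC-labeled alphaIIb peptide (100 nM final) added for another 15 min. Polarization read at Ex 480/Em 540.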

CCN(CC)CCNC(=O)c1cc(Br)c(N)cc1OC
inactive: Potency [1] | Potency [2] | outcome [3] | outcome [4] | Potency [5]

NS(=O)(=O)c1ccc(Cl)c(S(N)(=O)=O)c1
inactive: Potency [1] | Potency [2] | outcome [3] | outcome [4] | Potency [5]

Cc1cccc(C)c1NC(=O)CN1CCCCCC1
inactive: Potency [1] | Potency [2] | outcome [3] | outcome [4] | Potency [5]

COc1ccc(S(=O)(=O)N2c3ccc(Cl)cc3[C@@](O)(c3ccccc3Cl)[C@H]2C(=O)N2CCC[C@@H]2C(N)=O)cc1OC
inactive: Potency [1] | Potency [2] | outcome [3] | outcome [4] | Potency [5]

COc1ccc(CCN(C)CCCN2CCc3cc(OC)c(OC)cc3CC2=O)cc1OC
inactive: Potency [1] | Potency [2] | outcome [3] | outcome [4] | Potency [5]

CCCCCCCCCCCCCCCCO
inactive: Potency [1] | Potency [2] | outcome [3] | outcome [4] | Potency [5]

CC[N+](C)(CC)CCOC(=O)C(O)(c1ccccc1)C1CCCCC1 (stereo not given)
inactive: Potency [1] | Potency [2] | outcome [3] | outcome [4] | Potency [5]

CC(CNC1CCCCC1)OC(=O)c1ccccc1 (stereo not given)
inactive: Potency [1] | Potency [2] | outcome [3] | outcome [4] | Potency [5]

CCN[C@@H]1C[C@H](N)[C@@H](OC2OC(CN)=CCC2N)[C@H](O)[C@H]1O[C@H]1OC[C@](C)(O)[C@H](NC)[C@H]1O (stereo not given in full)
inactive: activity change, negative = inhibition [1] 4.01% [at 0.727 µM] | activity change, negative = inhibition [2] -11.3% [at 0.505 µM] | activity change, negative = inhibition [3] -2.47% [at 0.575 µM] | activity change [4] -7.05% [at 0.0343 µM] | activity change, negative = inhibition [5] 1.28% [at 1.07 µM]

COC(=O)C(c1ccccc1Cl)N1CCc2sccc2C1 (stereo not given)
inactive: Potency [1] | Potency [2] | outcome [3] | outcome [4] | Potency [5]

O=C(O)CCC(=O)Nc1ccc(S(=O)(=O)Nc2nccs2)cc1
inactive: Potency [1] | Potency [2] | outcome [3] | outcome [4] | Potency [5]

CCCCOC(=O)CC(CC(=O)OCCCC)(OC(C)=O)C(=O)OCCCC
inactive: Potency [1] | Potency [2] | outcome [3] | outcome [4] | Potency [5]

COc1ccc2c(c1)c1c3n2CCN(C)C3=NCC1
inactive: Potency [1] | Potency [2] | outcome [3] | outcome [4] | Potency [5]

CC(C)Nc1cccnc1N1CCN(C(=O)c2cc3cc(NS(C)(=O)=O)ccc3[nH]2)CC1
inactive: Potency [1] | Potency [2] | outcome [3] | outcome [4] | Potency [5]

Nc1ccc(S(=O)(=O)NCc2ccccc2)cc1
inactive: Potency [1] | Potency [2] | outcome [3] | outcome [4] | Potency [5]

C[N+]1(CC2COC(c3ccccc3)(C3CCCCC3)O2)CCCCC1 (stereo not given)
inactive: Potency [1] | Potency [2] | outcome [3] | outcome [4] | Potency [5]

From PubChem BioAssay (NCATS)
